Experimental data: PubChem BioAssay AID504832 (National Center for Advancing Translational Sciences (NCATS), 2011)
Out of some 310,000 compounds screened, about 18,000 (5.8%) were called active. Another 22% or so got no clear call; they are omitted. The list comes from a sample in which actives are over-represented; it also holds similar structures and randomly drawn compounds. Entries that show only a call come without a potency. A number with no mark means an inactive call. Calls follow the shape of the dose curve; as a rule, active = well fitted inhibition curve with a large enough effect; inconclusive = small, poorly fitted or top-dose-only effect, or another doubt; inactive = no such curve, though single readings can be large or run the other way.

Test: Primary qHTS for delayed death inhibitors of the malarial parasite plastid, 48 hour incubation
Details: P. falciparum luciferase growth in erythrocytes; series mostly up to 28.7 µM
Summary of the method: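 A one-generation exposure of luciferase-tagged malaria parasites in RPMI 1640/Albumax erythrocyte culture, 37 C and 5% CO2. Inhibition is inferred from decreased luminescence after adding detection reagent.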
Potency is read from the fitted curve at half-maximal effect.

| SMILES | Potency | activity change, negative = inhibition |
| --- | --- | --- |
| CN(Cc1ccccc1)C(=O)c1ccc(NC2=NC3CS(=O)(=O)CC3S2)cc1 (stereo not given) | inactive |  |
| Cc1cccc([C@@H]2[C@@H]3C(=O)N(C)C(=O)[C@@H]3[C@@H]3C(=O)Nc4ccccc4C(=O)N23)c1 | inactive |  |
| COC(=O)c1cc(C(=O)CSc2nc(C)cc(C)n2)ccc1O | inactive |  |
| Cc1ccc(S(=O)(=O)N(C)C)cc1NC(=O)C(C)OC(=O)c1ccc2ccccc2n1 (stereo not given) | inactive |  |
| Cc1ccc(-c2nnn(CC(=O)N(Cc3ccco3)C(C(=O)NC(C)(C)C)c3ccncc3)n2)o1 (stereo not given) | 14.7 µM (active) |  |
| c1ccc(-c2cn3cccnc3n2)cc1 | inactive |  |
| CC(=O)Nc1ccc(N2C(=O)CC(Sc3nccc(C)n3)C2=O)cc1 (stereo not given) | inactive |  |
| Cc1nc2nc(SCC(=O)Nc3cccc(F)c3)[nH]c2cc1Br | inactive |  |
| COc1cccc(C2CC(c3cccs3)=NN2C(=O)CSC2=NCCS2)c1OC (stereo not given) | 10.4 µM (active) |  |
| O=C(NCc1ccco1)/C(=C\c1cccc([N+](=O)[O-])c1)NC(=O)c1ccco1 | inactive |  |
| CCOC(=O)c1sc(NC(=O)C2CSC3(C)CCC(=O)N23)nc1C (stereo not given) | inactive |  |
| C/C(=N/NC(=O)c1ccn(C)n1)c1ccncc1 | inactive |  |
| COc1ccc(/C=C/C(=O)OCC(=O)NCc2cccs2)cc1OC | inactive |  |
| COc1ccc(CCNC(=O)CN(c2ccccc2)S(C)(=O)=O)cc1OC | inactive |  |
| CCN1CCN(c2ccc(S(=O)(=O)N3CCCCC3)cc2NC(=O)Cc2c(Cl)cccc2Cl)CC1 | inactive |  |
| Cc1cc(C)c2c(-c3ccc(F)cc3)c(C#N)c(=O)n(C)c2n1 | inactive |  |
| O=C1CC(c2ccccc2)C(=O)N1c1cccc(O)c1 (stereo not given) | inactive |  |
| COc1ccc(CNC(=O)CN2CCC(n3nnc4cc(F)ccc43)CC2)cc1 | inactive |  |
| COc1cc(C(=O)N2CCN(C3CCC(C)CC3)CC2)cc(OC)c1OC (stereo not given) | inactive |  |
| CC(=O)N1c2ccc(S(=O)(=O)N(C)CC(=O)N(C)Cc3ccccc3)cc2CC1C (stereo not given) | inactive |  |
| Cc1ccc(NC(=O)CSc2nc(=O)n(CCN(C)C)c3c2CCCC3)c(C)c1 | inactive |  |
| CCn1c(=O)c(C(=O)NCc2ccc3c(c2)OCO3)c(O)c2ccccc21 | inactive |  |
| Cc1cccc(NC(=O)c2sc3nc4c(c(-c5ccco5)c3c2N)CCC4)c1 | 2.08 µM (active) |  |
| CCOC(=O)c1cccc(NC(=O)CN2C(=O)C3CC=CCC3C2=O)c1 (stereo not given) | inactive |  |
| CCCn1c(=O)c(C(=O)Nc2cc(C)ccn2)c(O)c2ccccc21 | inactive |  |
| Cn1nccc1/C=N\NC(=O)c1ccc(Cl)cc1 | inactive |  |
| Cc1ccc(-c2csc(NC(=O)C3=COCCO3)n2)cc1C | 10.4 µM (active) |  |

| SMILES | Potency | activity change, negative = inhibition |
| --- | --- | --- |
| COc1cc(OC)c(NC(=O)c2ccc(Br)o2)cc1Cl | 8.28 µM (active) |  |
| CN(C)CCCN1C(=O)CSC1c1ccc([N+](=O)[O-])cc1 (stereo not given) | inactive |  |
| COCCNC(=S)Nc1cc(S(=O)(=O)N2CCOCC2)ccc1N1CCCCC1 | inactive |  |
| CC1CCN(C(=O)COC(=O)c2cc(=O)[nH]c3ccccc23)CC1 | inactive |  |
| O=C(CN1CCCCCC1)Nc1ccc(Cl)cc1F | inactive |  |
| Cc1ccc(S(=O)(=O)N(C)CC(=O)NCC(c2ccc(F)cc2)N2CCOCC2)cc1 (stereo not given) | 9.28 µM (active) |  |
| O=C(CN1CCN(C(=O)C2CCCO2)CC1)Nc1c(Cl)cccc1Cl (stereo not given) | inactive |  |
| CCOC(=O)c1ccc(NC(=O)C2CC(=O)N(c3ccc4c(c3)OCCO4)C2)cc1 (stereo not given) | inactive |  |
| COc1ccc(/C=C/C(=O)c2cc(Br)ccc(=O)c2O)cc1 | 13.1 µM (active) |  |
| O=C(Cc1cccs1)Nc1ccc([N+](=O)[O-])cc1 | inactive |  |
| CCCN1C(=O)C(Cc2nc3ccccc3c(=O)n2-c2ccccc2)c2cc(C)ccc21 (stereo not given) | 13.1 µM (active) |  |
| Cn1c(SCC(=O)NC2CCCCC2)nnc1-c1ccc(N)cc1 | inactive |  |
| COc1cc(CN2CCC(C(N)=O)CC2)ccc1OCc1ccccc1 | inactive |  |
| COc1ccc(Cl)cc1C(=O)NCc1cn(C)nc1C | inactive |  |
| O=C(N/C(=C\c1ccc(O)cc1)C(=O)N1CCCCC1)c1ccccc1 | inactive |  |
| CC(=O)c1ccc(S(=O)(=O)Nc2ccc(-c3ccc4nncn4n3)cc2)cc1 | inactive |  |
| CC(=O)N1CCN(CC(c2ccccc2)c2ccccc2)CC1 | inactive |  |
| CCSc1nnc(SCC(=O)NNC(=O)c2ccccc2F)s1 | inactive |  |
| NS(=O)(=O)c1cccc(NC(=O)CN2CCCc3ccccc32)c1 | inactive |  |
| COc1ccc(/C=N/Nc2nc(-c3ccc(C)cc3)c(C#N)c(=O)[nH]2)cc1 | inactive |  |
| CC(=O)N/C(=N/c1nc(C)cc(C)n1)Nc1ccc(F)cc1F | inactive |  |
| CNc1nc(-c2ccccc2)cc(-c2ccccc2)n1 | inactive |  |
| COc1ccc(C)cc1NC(=O)NCc1ccccn1 |  | -13% [at 5.75 µM] |
| CCCc1nc2ccccc2c(C(=O)OCc2nnc(-c3cc(OC)c(OC)c(OC)c3)o2)c1CC | 4.65 µM (active) |  |
| COc1ccc2c(c1)C(SCC(=O)NCc1ccccc1)CC(C)(C)O2 (stereo not given) | inactive |  |
| O=C(Cn1cnc2ccccc2c1=O)Nc1cccc(S(=O)(=O)N2CCCCC2)c1 | inactive |  |
| COc1ccc2oc(C(=O)NCc3ccco3)c(C)c2c1 | inactive |  |

| SMILES | Potency | activity change, negative = inhibition |
| --- | --- | --- |
| CCOc1ccc2[nH]c(C(=O)N/N=C/c3cccc(OC)c3OC)cc2c1 | inactive |  |
| CCN(CC)c1ccc2c(Nc3ccccc3)c(C=O)c(=O)oc2c1 | inactive |  |
| O=C(COc1ccc2ccc(=O)oc2c1)NCC(O)c1ccccc1 (stereo not given) | inactive |  |
| O=C(COc1ccc(Cl)cc1)NCCS(=O)(=O)N1CCN(c2ccc(F)cc2)CC1 | inactive |  |
| CCOC(=O)c1c(NC(=O)Cn2nc(C(F)(F)F)cc2C)sc2c1CCC2 | 14.7 µM (active) |  |
| CN(C)CCOc1ccc(Cl)cc1C(C)(C)C | inactive |  |
| COc1ccc2c(C)cc(SCC(=O)NCC3CCCO3)nc2c1 (stereo not given) | inactive |  |
| COc1ccc(C2=NOC(Cn3nc(C(=O)NCc4ccc5c(c4)OCO5)cc3-c3ccccc3)C2)cc1 (stereo not given) | 9.28 µM (active) |  |
| COc1ccc(CCNC(=O)C(=O)NCC2OCCN2S(=O)(=O)c2ccc(OC)c(C)c2)cc1 (stereo not given) | inactive |  |
| NS(=O)(=O)c1ccc(CCNc2nc(C(F)(F)F)nc3ccccc23)cc1 | inactive |  |
| CCOc1ccc(NC(=O)c2cc(C)nc3ccccc23)cc1 | inactive |  |
| COc1ccc(NC(=O)N2CCCC2C(=O)NCc2ccccc2Cl)cc1 (stereo not given) | inactive |  |
| Cc1nn(-c2ccccc2)c(C)c1NC(=O)CCl | 4.65 µM (active) |  |
| CNc1nc(Nc2ccc(C)c(Cl)c2)nc(N)c1[N+](=O)[O-] | inactive |  |
| CCN(CC(=O)Nc1c(F)cccc1F)C(=O)CN1c2cccc3cccc(c23)S1(=O)=O | inactive |  |
| CSc1ccc(CNCCN2CCOCC2)cc1 | inactive |  |
| O=C(NCCc1ccc(Cl)cc1Cl)c1cc([N+](=O)[O-])c[nH]c1=O | inactive |  |
| Cc1cccc(NC(=O)Nc2nnc(-c3ccccc3)o2)c1 | inactive |  |
| O=C(O)Cc1ccc(NC(=O)Nc2cccc3ccccc23)cc1 | inactive |  |
| Cc1cc(C)c2[nH]c(=O)c(CN(Cc3ccccc3)C(=S)NCCCN(C)C)cc2c1 | 13.1 µM (active) |  |
| O=C(Nc1ccccc1)N1CCN(C2c3ccccc3-c3ccccc32)CC1 | 2.62 µM (active) |  |
| COCCNC(=O)c1ccc(-n2c(SCc3cccnc3)nc3ccccc3c2=O)cc1 | inactive |  |
| COc1ccccc1OC(C)C(=O)Nc1ccc(S(=O)(=O)Nc2nccs2)cc1 (stereo not given) | inactive |  |
| COc1ccc(S(=O)(=O)NCc2cccnc2)cc1NC(=O)c1ccc(C)cc1 | inactive |  |
| COc1ccc(NC(=O)CN(C)C(=O)c2ccc(COc3ccccc3)o2)cc1 | inactive |  |
| COc1cc(C(=O)N2CCN(C/C=C/c3ccccc3)CC2)cc(OC)c1C | 10.4 µM (active) |  |
| O=C(NCc1cccnc1)c1cn(-c2ccccc2)nc1-c1cccs1 | inactive |  |

| SMILES | Potency | activity change, negative = inhibition |
| --- | --- | --- |
| O=S(=O)(c1cccc(-c2cn3ccccc3n2)c1)N1CCCC1 | inactive |  |
| O=C(NCCc1ccccn1)c1nc(Cn2cc([N+](=O)[O-])cn2)no1 | inactive |  |
| COCc1c(C(=O)N/N=C\c2cccnc2)nnn1-c1nonc1N | inactive |  |
| Cc1ccc(NC(=O)CN(C)C(=O)c2ccc(Br)o2)cc1 | inactive |  |
| O=S(=O)(c1cccs1)N1CCN(Cc2ccccc2)CC1 | inactive |  |
| Cc1ccc(N(Cc2ccc(C(=O)Nc3ccccc3C(=O)NCc3ccco3)cc2)S(C)(=O)=O)cc1C | 3.7 µM (active) |  |
| CC(=O)Nc1ccc(NC(=O)CSc2nnnn2C2CCCCC2)cc1 | inactive |  |
| O=C(Nc1ccc(S(=O)(=O)N2CCCC2)cc1Cl)C1=COCCO1 | inactive |  |
| O=C(/C=C/c1ccccc1)c1ccccc1O | inactive |  |
| C=CCSc1nc2c(c(=O)[nH]c(=O)n2C)n1Cc1ccccc1 | inactive |  |
| COCCn1c(Cc2cccn2C)nnc1SCC(=O)Nc1nccs1 | inactive |  |
| CC1=C(C(N)=O)C(c2ccc(Br)cc2)n2ncnc2N1 (stereo not given) |  | 5.11% [at 0.00184 µM] |
| O=C(Nc1ccccc1C(=O)NCC1CCCO1)c1ccccc1F (stereo not given) | inactive |  |
| Cc1ccc(S(=O)(=O)c2nnn3c2nc(N2CCN(c4ccccn4)CC2)c2ccccc23)cc1 | 1.47 µM (active) |  |
| COc1ccc2c(c1OC)C(=O)N(c1ccc(O)cc1)C2 | inactive |  |
| Cn1c(Cc2cccs2)nnc1SCC(=O)Nc1ccccc1 | inactive |  |
| CCC(C)NC(=O)CSC1=Nc2ccccc2C2=NC(CCC(=O)NCc3ccco3)C(=O)N12 (stereo not given) | inactive |  |
| COc1ccc(C)cc1S(=O)(=O)N(CC(=O)Nc1cccc([N+](=O)[O-])c1)c1ccc(C)cc1 | 9.28 µM (active) |  |
| Cc1ccc(N2C(=O)C3N=NN(CC(=O)N4N=C(c5cccc6ccccc56)CC4c4ccccc4)C3C2=O)cc1 (stereo not given) | 13.1 µM (active) |  |
| COCCCn1c(SCC(=O)NC2CCCC2)nnc1-c1ccccc1 | inactive |  |
| CCOC(=O)N1CCN(CC(=O)c2c(C)[nH]c3ccccc23)CC1 | inactive |  |
| CCCS(=O)(=O)N1CCCC(C(=O)N2CCN(c3ccccc3)CC2)C1 (stereo not given) | inactive |  |
| O=C(NC(=S)NC1CCCCC1)c1ccc(Cl)cc1 | inactive |  |
| Cc1cc(OCc2cc(C(=O)NCc3cc(C(C)C)no3)no2)cc(C)c1Cl | inactive |  |
